Assay results from PubChem BioAssay (Tox21).
Where “and” joins values, the source holds several entries; their conditions need not be identical. Equal entries are not always repeated. Records with an inconclusive call do not appear. The source holds several records for some structures; these can differ, active in one and inactive in another. Calls of active or inactive are those of the source. Unless noted, the call rests on the fitted dose curve; in most records, active means well fitted curve in the direction sought with a large enough effect in the repeat runs; inconclusive means weak or mixed curves; inactive means no such curve, though single readings can be large; an effect the other way counts as inactive or inconclusive.

Assays:
[1] = qHTS assay to identify small molecule antagonists of the estrogen related receptor (ERR) signaling pathway from Tox21 library - cell viability counter screen (AID 1224834); further: nearly all actives have a fitted effect of over 30% in size; further: potency means the concentration at half of the fitted maximal effect
Procedure, shortened: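 Compounds in DMSO were pinned onto ERR cells that had been incubated for 6 h, and the plates were held at 37 C for 17.5 h. CellTiter-Fluor reagent was then added and fluorescence was measured after 30 min.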

[2] = target: Luciferin 4-monooxygenase (Photinus pyralis) (UniProt P08659); test: qHTS assay to identify small molecule inhibitors of firefly luciferase (AID 1224835); further: nearly all actives have a fitted effect of over 25% in size; further: potency means the concentration at half of the fitted maximal effect
Procedure, shortened: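 Biochemical qHTS: compounds run as interplate titrations against purified firefly enzyme, with D-luciferin and ATP each at its KM concentration. Light output recorded by CCD imaging.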

[3] = qHTS assay to identify small molecule agonists of the constitutive androstane receptor (CAR) signaling pathway - cell viability counter screen (AID 1224836); further: nearly all actives have a fitted effect of over 45% in size; further: potency means the concentration at half of the fitted maximal effect
Procedure, shortened: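 Multiplexed viability check: HepG2-CYP2B6-hCAR cells, 15-point compound dosing, 0.75 uM PK11195 final, 23 h at 37 C, CellTiter-Fluor fluorescence.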

[4] = qHTS assay to identify small molecule antagonists of the constitutive androstane receptor (CAR) signaling pathway - cell viability counter screen (AID 1224837); further: nearly all actives have a fitted effect of over 45% in size; further: potency means the concentration at half of the fitted maximal effect
Procedure, shortened: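 Cells are seeded, rested 4 hr at 37 C/5% CO2, dosed with compound (15-point series) and 50 nM CITCO, incubated a further 23 hr, and then CellTiter-Fluor reagent is added before fluorescence is read. The line is HepG2 with stable hCAR and CYP2B6-2.2kb.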

[5] = target: Nuclear receptor subfamily 1 group I member 3 (Homo sapiens) (UniProt Q14994); test: qHTS assay to identify small molecule antagonists of the constitutive androstane receptor (CAR) signaling pathway (AID 1224838);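 further: HepG2 cells stably expressing hCAR with CYP2B6 luciferase reporter stimulated by CITCO; nearly all actives have a fitted effect of over 40% in size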; further: potency means the concentration at half of the fitted maximal effect
Procedure, shortened: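 Luminescence from a CYP2B6-2.2kb promoter reporter in hCAR-expressing HepG2 cells reflects CAR signaling. Cells received compounds at 15 concentrations and 50 nM CITCO (final), then incubated 24 h at 37 C/5% CO2.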

[6] = target: Nuclear receptor subfamily 1 group I member 3 (Homo sapiens) (UniProt Q14994); test: qHTS assay to identify small molecule agonists of the constitutive androstane receptor (CAR) signaling pathway (AID 1224839); further: nearly all actives have a fitted effect of over 15% in size; further: potency means the concentration at half of the fitted maximal effect;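 on activation: HepG2 cells stably carrying human CAR and a CYP2B6 luciferase reporter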
Procedure, shortened: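 Using human hepatoma HepG2 cells engineered with hCAR and a CYP2B6-2.2kb reporter, 15-concentration compound series were incubated 24 h alongside PK11195 at 0.75 uM final, with luminescence quantified afterwards.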

[7] = qHTS assay to identify small molecule antagonists of the estrogen related receptor signaling pathway with the pleiotropic PPARgamma coactivator (PGC) from Tox21 10K library - cell viability counter screen (AID 1224840; active means well fitted cell-killing curve with a large enough effect in the repeat runs, not every such curve was filed as active; further: nearly all actives have a fitted effect of over 40% in size; further: potency means the concentration at half of the fitted maximal effect)
Procedure, shortened: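 Cell viability is measured by CellTiter-Fluor fluorescence in PGC/ERR cells that receive compounds after a 6-hour attachment period and are then incubated 17.5 hours at 37 C.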

[8] = qHTS assay to identify small molecule agonists of the hypoxia (HIF-1) signaling pathway - cell viability counter screen (AID 1224844; calls by dose curve; further: nearly all actives have a fitted effect of over 50% in size; further: potency means the concentration at half of the fitted maximal effect)
Procedure, shortened: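 Viability counter screen: HRE-bla ME-180 cells plated 5 hrs before compound addition, treated 17 hrs at 37C and 5% CO2, then CellTiter-Glo added after the FRET reporter read; luminescence after 30 min.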

[9] = qHTS assay to identify small molecule agonists of H2AX (AID 1224845; active means well fitted activation curve with a large enough effect in the signal ratio in the repeat runs, not every such curve was filed as active; the % refers to the signal ratio)
Procedure, shortened: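 Wild-type CHO-K1 cells, plated overnight, exposed 3hr at 37C to 15 concentrations (0.76% DMSO final). Lysed, then HTRF anti-pH2AX (S139) cryptate and anti-H2AX-d2 antibodies, 24 hr room temperature; 665/620 nm emission read.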

[10] = qHTS assay to identify small molecule agonists of the hypoxia (HIF-1) signaling pathway (AID 1224846; active means well fitted activation curve with a large enough effect in the signal ratio in the repeat runs, not every such curve was filed as active; the % refers to the signal ratio)
Procedure, shortened: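 Agonist mode reporter screen. ME-180 cells stably expressing bla under HRE control received test compounds in DMSO for 17 hrs (37C, 5% CO2), and beta-lactamase activity was then detected with the CCF4-AM FRET substrate.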

[11] = qHTS assay to identify small molecule agonists of H2AX - cell viability counter screen (AID 1224847; calls by dose curve; further: nearly all actives have a fitted effect of over 30% in size; further: potency means the concentration at half of the fitted maximal effect)
Procedure, shortened: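 After overnight plating of 1000 CHO-K1 cells per well, a 15-concentration compound series was applied for 3 hr at 37C. Luminescence from CellTiter-Glo, read following 30 min at room temperature, reflected cell viability.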

[12] = qHTS RealTime-Glo MT Cell Viability Assay in HEK293 cells - 32 hour (AID 1224868); further: nearly all actives have a fitted effect of over 50% in size; further: potency means the concentration at half of the fitted maximal effect
Procedure, shortened: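 HEK293 cells seeded with NanoLuc/prosubstrate reagent, rested 5 h at 37 C, then dosed and kept at 37 C up to 40 h. Nonlytic real-time luminescence from viable cells read at 0, 8, 16, 24, 32 and 40 h.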

[13] = A CellTox Green Cytotoxicity Assay to monitor cytotoxicity in HEK293 cells - 0 hour (AID 1224869); further: nearly all actives have a fitted effect of over 50% in size; further: potency means the concentration at half of the fitted maximal effect
Procedure, shortened: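 Dead-cell fluorescence measured kinetically: asymmetric cyanine dye, HEK293, 600 cells/well, 5 h settle, 23 nL cpd/DMSO, 37 C, reads 0–40 h every 8 h.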

[14] = qHTS RealTime-Glo MT Cell Viability Assay in HepG2 cells - 40 hour (AID 1224870); further: nearly all actives have a fitted effect of over 50% in size
Procedure, shortened: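 HepG2 cells (600/well) mixed with RealTime-Glo MT reagent, settled 5 h at 37 C/5% CO2 before compound addition. Nonlytic NanoLuc luminescence from viable-cell prosubstrate reduction read repeatedly during 40 h treatment at 37 C.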

[15] = target: Thyrotropin receptor (Homo sapiens) (UniProt P16473); test: qHTS assay to identify small molecule agonists of the thyroid stimulating hormone receptor (TSHR) signaling pathway (AID 1224843; calls by dose curve; further: nearly all actives have a fitted effect of over 45% in size; further: potency means the concentration at half of the fitted maximal effect)
Procedure, shortened: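 HEK293/TSHR, 800 cells/well; cpd 30 min RT; add cAMP-d2 + anti-cAMP-cryptate, 1 h RT; fluorescence read on plate reader. 15-pt titration, n=3.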

[16] = qHTS RealTime-Glo MT Cell Viability Assay in HepG2 cells - 24 hour (AID 1224867); further: nearly all actives have a fitted effect of over 50% in size
Procedure, shortened: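 HepG2 cells (600/well) were dispensed with RealTime-Glo reagents, incubated 5 h at 37 °C, then treated with compounds in DMSO for up to 40 h. Nonlytic NanoLuc luminescence reflecting viable cells was read at each stated time point.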

[17] = qHTS assay to identify small molecule antagonists of the estrogen related receptor signaling pathway with the pleiotropic PPARgamma coactivator (PGC) from Tox21 10K library (AID 1224841; call rule not given here; further: potency means the concentration at half of the fitted maximal effect)
Procedure, shortened: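 Cells stably carrying the PGC/ERR reporter, seeded at 2,000 per well, received pin-transferred compounds 6 h post-plating. Exposure lasted 18 h at 37 C. Signal: One-Glo luminescence.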

[18] = qHTS assay to identify small molecule agonists of the estrogen related receptor signaling pathway with the pleiotropic PPARgamma coactivator (PGC) from Tox21 10K library (AID 1224842); further: nearly all actives have a fitted effect of over 15% in size
Procedure, shortened: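 PGC/ERR reporter cell line, 2,000 cells per well, incubated 6 h at 37 C before 23 nL compound in DMSO was added. After 18 h at 37 C, One-Glo luminescence read following 30 min at room temperature.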

[19] = qHTS assay to identify small molecule antagonists of the estrogen related receptor (ERR) signaling pathway from Tox21 library (AID 1224848); further: nearly all actives have a fitted effect of over 50% in size; further: potency means the concentration at half of the fitted maximal effect
Procedure, shortened: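 Compounds dissolved in DMSO are pin-transferred onto ERR reporter cells (2,000 per well) that have settled for 6 h at 37 C. Plates then incubate 18 h at 37 C before ONE-Glo luciferase reagent and a luminescence read 30 min later.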

[20] = qHTS assay to identify small molecule agonists of the estrogen related receptor (ERR) signaling pathway from Tox21 library (AID 1224849; calls by dose curve; further: nearly all actives have a fitted effect of over 15% in size); settings: ERR reporter cell line, ONE-Glo luciferase, 18 h
Procedure, shortened: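 Quantitative HTS in agonist format: NTP ERR cell line, compounds transferred in DMSO after 6 h plating, 18 h incubation at 37 C, ONE-Glo luminescence endpoint.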
On the % scale 0 is the no-effect control and ±100 the full control effect.

Sequence of Nuclear receptor subfamily 1 group I member 3 (Homo sapiens) (Q14994 whole entry, looked up): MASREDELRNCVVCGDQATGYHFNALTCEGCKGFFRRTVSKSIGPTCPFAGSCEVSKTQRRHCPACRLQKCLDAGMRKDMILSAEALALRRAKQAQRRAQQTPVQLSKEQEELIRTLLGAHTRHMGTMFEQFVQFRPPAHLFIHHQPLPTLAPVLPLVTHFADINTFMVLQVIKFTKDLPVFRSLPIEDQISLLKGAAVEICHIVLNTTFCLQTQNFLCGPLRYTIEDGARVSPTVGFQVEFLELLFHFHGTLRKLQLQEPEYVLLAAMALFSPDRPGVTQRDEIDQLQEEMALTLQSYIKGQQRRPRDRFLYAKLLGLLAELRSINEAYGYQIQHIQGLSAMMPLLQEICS
Sequence of Thyrotropin receptor (Homo sapiens) (P16473 whole entry, looked up): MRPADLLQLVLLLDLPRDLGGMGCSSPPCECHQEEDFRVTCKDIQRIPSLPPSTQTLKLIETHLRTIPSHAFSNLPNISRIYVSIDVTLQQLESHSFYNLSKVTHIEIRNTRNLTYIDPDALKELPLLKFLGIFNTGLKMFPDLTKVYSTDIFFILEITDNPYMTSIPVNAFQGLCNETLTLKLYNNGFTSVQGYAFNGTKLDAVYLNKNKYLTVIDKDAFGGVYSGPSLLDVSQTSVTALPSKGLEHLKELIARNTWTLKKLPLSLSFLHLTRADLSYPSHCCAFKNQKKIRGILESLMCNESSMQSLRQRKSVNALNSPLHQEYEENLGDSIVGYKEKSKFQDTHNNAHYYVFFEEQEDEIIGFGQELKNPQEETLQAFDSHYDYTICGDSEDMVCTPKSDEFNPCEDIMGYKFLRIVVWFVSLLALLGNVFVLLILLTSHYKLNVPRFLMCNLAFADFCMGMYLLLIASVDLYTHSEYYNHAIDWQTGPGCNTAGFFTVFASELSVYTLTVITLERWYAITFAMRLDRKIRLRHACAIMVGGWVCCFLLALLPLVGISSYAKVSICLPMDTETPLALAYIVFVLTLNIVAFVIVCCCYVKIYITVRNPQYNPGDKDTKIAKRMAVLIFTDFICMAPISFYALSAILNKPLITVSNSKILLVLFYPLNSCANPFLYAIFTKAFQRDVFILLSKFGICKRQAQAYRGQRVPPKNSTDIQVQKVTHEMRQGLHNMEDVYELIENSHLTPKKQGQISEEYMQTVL
Sequence of Luciferin 4-monooxygenase (Photinus pyralis) (P08659 whole entry, looked up): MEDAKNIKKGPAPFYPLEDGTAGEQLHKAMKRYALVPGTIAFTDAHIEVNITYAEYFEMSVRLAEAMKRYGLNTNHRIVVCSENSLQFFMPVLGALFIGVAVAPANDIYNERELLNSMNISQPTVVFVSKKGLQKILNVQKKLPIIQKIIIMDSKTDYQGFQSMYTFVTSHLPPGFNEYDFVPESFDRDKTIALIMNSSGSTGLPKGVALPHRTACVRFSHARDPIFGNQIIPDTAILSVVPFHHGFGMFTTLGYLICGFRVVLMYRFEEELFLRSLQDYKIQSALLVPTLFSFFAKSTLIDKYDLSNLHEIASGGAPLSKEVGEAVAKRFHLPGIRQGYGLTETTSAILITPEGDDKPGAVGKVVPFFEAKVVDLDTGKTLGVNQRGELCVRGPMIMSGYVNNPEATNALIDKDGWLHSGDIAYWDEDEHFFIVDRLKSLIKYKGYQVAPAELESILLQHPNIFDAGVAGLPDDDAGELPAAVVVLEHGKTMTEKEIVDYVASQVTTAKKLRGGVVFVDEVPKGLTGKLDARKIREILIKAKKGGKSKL

COC(=O)c1cccc(C(=O)OC)c1
inactive and 43.6 µM (active): Potency [13]
inactive: Potency [1] | Potency [2] | Potency [3] | Potency [4] | Potency [5] | Potency [6] | Potency [7] | Potency [8] | Potency [9] | Potency [10] | Potency [11] | Potency [12] | Potency [14]

NNCCc1ccccc1
25.3 µM (active) and inactive: Potency [2]
inactive: Potency [1] | Potency [3] | Potency [4] | Potency [5] | Potency [7] | Potency [15] | Potency [8] | Potency [9] | Potency [16] | Potency [12] | Potency [13] | Potency [14]

CC[C@H]1CN2CCc3cc(OC)c(OC)cc3[C@@H]2C[C@@H]1C[C@H]1NCCc2cc(OC)c(OC)cc21
inactive: Potency [2] | Potency [6] | Potency [11] | Potency [13]
active: Potency [1] 15.4 nM and 84.1 nM | Potency [3] 24.4 nM and 150 nM | Potency [4] 27.4 nM and 133 nM | Potency [5] 54.6 nM and 237 nM | Potency [7] 24.4 nM and 168 nM | Potency [12] 15.5 nM and 42.5 nM

c1ccc2c(c1)-c1cccc3c1c-2cc1ccccc13
inactive: Potency [1] | Potency [3] | Potency [4] | Potency [5] | Potency [7] | Potency [9] | Potency [16] | Potency [13] | Potency [14]
active: Potency [2] 7.1 µM | Potency [6] 21.2 µM and 17.2 µM | Potency [8] 33.9 µM | Potency [11] 78.2 µM and 89.8 µM

CCCCC/C=C/CC1CC(=O)OC1=O (centres undefined)
inactive: Potency [1] | Potency [2] | Potency [4] | Potency [5] | Potency [6] | Potency [7] | Potency [17] | Potency [18] | Potency [15] | Potency [8] | Potency [9] | Potency [10] | Potency [19] | activity change, positive = activation ([20]; at 92.4 µM (top of the series)) 5.46% | Potency [16] | Potency [12] | Potency [13] | Potency [14]

NC(N)=Nc1nc(CSCC/C(N)=N/S(N)(=O)=O)cs1
inactive: Potency [1] | Potency [2] | Potency [3] | Potency [4] | Potency [7] | Potency [17] | Potency [18] | Potency [8] | Potency [9] | Potency [11] | Potency [19] | activity change, positive = activation ([20]; at 42.5 µM (top of the series)) 8.96% | activity change, positive = activation ([20]; at 92.4 µM (top of the series)) 4.57% | Potency [16] | Potency [12] | Potency [13] | Potency [14]

CC(C)(C)NCC(O)c1cc(O)cc(O)c1 (centres undefined)
inactive: Potency [1] | Potency [2] | Potency [3] | Potency [4] | Potency [7] | Potency [9] | Potency [10] | Potency [11] | Potency [16] | Potency [12] | Potency [13] | Potency [14]
active: Potency [15] 0.596 µM

CC(C)(C)c1ccc(O)c(C(C)(C)C)c1
inactive: Potency [2] | Potency [3] | Potency [4] | Potency [5] | Potency [6] | Potency [18] | activity change, positive = activation ([20]; at 92.4 µM (top of the series)) -41% and -33.5% | Potency [13] | Potency [14]
active: Potency [1] 48.4 µM and 61.1 µM | Potency [8] 43.5 µM | Potency [11] 89.4 µM | Potency [19] 54.3 µM and 61.1 µM
54.3 µM (active) and inactive: Potency [17]

Cc1scc2c1N(C(=O)CN1CCN(C)CC1)c1ccccc1NC2=O
inactive: Potency [1] | Potency [2] | Potency [3] | Potency [4] | Potency [6] | Potency [7] | Potency [15] | Potency [8] | Potency [9] | Potency [11] | Potency [16] | Potency [12] | Potency [13] | Potency [14]

CC1COc2c(N3CCN(C)CC3)c(F)cc3c(=O)c(C(=O)O)cn1c23 (centres undefined)
inactive: Potency [1] | Potency [2] | Potency [3] | Potency [4] | Potency [7] | Potency [15] | Potency [8] | Potency [9] | Potency [11] | Potency [13]

O=C(O)c1cn(-c2ccc(F)cc2)c2cc(N3CCNCC3)c(F)cc2c1=O
inactive: Potency [1] | Potency [2] | Potency [3] | Potency [4] | Potency [7] | Potency [15] | Potency [8] | Potency [9] | Potency [10] | Potency [11] | Potency [12] | Potency [13] | Potency [14]

CCC(C)(Oc1ccc(C2(c3ccc(OC(C)(CC)C(=O)O)cc3)CCCCC2)cc1)C(=O)O (centres undefined)
inactive: Potency [1] | Potency [2] | Potency [4] | Potency [5] | Potency [6] | Potency [7] | Potency [17] | Potency [18] | Potency [15] | Potency [8] | Potency [9] | Potency [10] | Potency [11] | Potency [19] | activity change, positive = activation ([20]; at 42.5 µM (top of the series)) 9.22% | Potency [16] | Potency [13] | Potency [14]

Cc1cc(C2(c3cc(C)c(O)cc3C)OS(=O)(=O)c3ccccc32)c(C)cc1O
34.4 µM (active) and inactive: Potency [17]
61.1 µM (active) and inactive: Potency [19]
inactive: Potency [5] | Potency [6] | Potency [18] | Potency [15] | Potency [8] | Potency [10] | Potency [11] | activity change, positive = activation ([20]; at 92.4 µM (top of the series)) -48.1% and -15.2% | Potency [12] | Potency [13] | Potency [14]
active: Potency [2] 35.6 µM | Potency [3] 24.3 µM and 27.3 µM | Potency [4] 24.3 µM and 19.3 µM | Potency [7] 19.3 µM
